Inconclusive results are not listed. Active and inactive are the calls of the source. The call rests on the fitted dose curve; in most records, active means well fitted curve in the direction sought with a large enough effect; inconclusive means small, poorly fitted or top-dose-only effect, or another doubt; inactive means no such curve, though single readings can be large; an effect the other way counts as inactive or inconclusive.
Columns and labels:
[1] = Quantitative High-Throughput drug screen in 47 multiple myeloma cell lines against the NCATS MIPE library collection: JIM1_ECACC cell viability assay (AID 1918964; further: potency means the concentration at half of the fitted maximal effect)
Procedure, shortened: (§1)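 Approved and investigational drugs from MIPE 4.0 were added by pin tool to 500 cells per well. After 48 hours at 37C, ATP-based CellTiter-Glo luminescence indicated remaining viability.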

[2] = Quantitative High-Throughput drug screen in 47 multiple myeloma cell lines against the NCATS MIPE library collection: INA6_PLB cell viability assay (AID 1918965; further: potency means the concentration at half of the fitted maximal effect; nearly all actives have a fitted effect of over 55% in size)
Procedure, shortened: (§2)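 Myeloma cell lines, 500 cells per well, exposed to MIPE 4.0 library compounds for 48 h at 37C, 5% CO2. Viability from ATP by CellTiter-Glo luminescence; normalised to DMSO (100%) and media-only (0%) wells.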

[3] = Quantitative High-Throughput drug screen in 47 multiple myeloma cell lines against the NCATS MIPE library collection: JJN3_DSMZ cell viability assay (AID 1918966; further: potency means the concentration at half of the fitted maximal effect; nearly all actives have a fitted effect of over 50% in size)
Procedure, shortened: as §1

[4] = Quantitative High-Throughput drug screen in 47 multiple myeloma cell lines against the NCATS MIPE library collection: H1112_PLB cell viability assay (AID 1918967; further: nearly all actives have a fitted effect of over 30% in size; further: potency means the concentration at half of the fitted maximal effect)
Procedure, shortened: as §1

[5] = Quantitative High-Throughput drug screen in 47 multiple myeloma cell lines against the NCATS MIPE library collection: Karpas25_ECACC cell viability assay (AID 1918968; further: potency means the concentration at half of the fitted maximal effect; nearly all actives have a fitted effect of over 35% in size)
Procedure, shortened: as §1

[6] = Quantitative High-Throughput drug screen in 47 multiple myeloma cell lines against the NCATS MIPE library collection: KMS27_JCRB cell viability assay (AID 1918970); further: potency means the concentration at half of the fitted maximal effect; nearly all actives have a fitted effect of over 30% in size
Procedure, shortened: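 ATP-based viability (CellTiter-Glo luminescence) is measured in cells treated 48 h with approved and investigational drugs at 37 °C. Controls are DMSO-only wells for full viability and media-only wells for none.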

[7] = Quantitative High-Throughput drug screen in 47 multiple myeloma cell lines against the NCATS MIPE library collection: KMS12BM_JCRB cell viability assay (AID 1918971); further: potency means the concentration at half of the fitted maximal effect; nearly all actives have a fitted effect of over 35% in size
Procedure, shortened: (§3)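 We plated 500 myeloma cells per well, pinned in MIPE 4.0 compounds, and incubated for 48 hours at 37C. ATP was then quantified with CellTiter-Glo, with DMSO and media-only wells defining 100% and 0%.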

[8] = Quantitative High-Throughput drug screen in 47 multiple myeloma cell lines against the NCATS MIPE library collection: KMS20_JCRB cell viability assay (AID 1918973); further: nearly all actives have a fitted effect of over 45% in size; further: potency means the concentration at half of the fitted maximal effect
Procedure, shortened: as §1

[9] = Quantitative High-Throughput drug screen in 47 multiple myeloma cell lines against the NCATS MIPE library collection: KMS21BM_JCRB cell viability assay (AID 1918974); settings: ATP luminescence, 48 h; viability: at 45.8 µM (top of the series) unless noted; further: potency means the concentration at half of the fitted maximal effect
Procedure, shortened: as §1

[10] = Quantitative High-Throughput drug screen in 47 multiple myeloma cell lines against the NCATS MIPE library collection: KMS26_JCRB cell viability assay (AID 1918975); further: nearly all actives have a fitted effect of over 45% in size; further: potency means the concentration at half of the fitted maximal effect
Procedure, shortened: as §3

[11] = Quantitative High-Throughput drug screen in 47 multiple myeloma cell lines against the NCATS MIPE library collection: MMM1_PLB cell viability assay (AID 1918976); further: nearly all actives have a fitted effect of over 35% in size; further: potency means the concentration at half of the fitted maximal effect
Procedure, shortened: (§4)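 500 cells/well per myeloma line exposed to pinned MIPE 4.0 compounds for 48 h at 37 °C, 5% CO2. Viability read as ATP by CellTiter-Glo luminescence, normalised to DMSO-only (100%) and media-only (0%) wells.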

[12] = Quantitative High-Throughput drug screen in 47 multiple myeloma cell lines against the NCATS MIPE library collection: MOLP8_DSMZ cell viability assay (AID 1918977); further: nearly all actives have a fitted effect of over 45% in size; further: potency means the concentration at half of the fitted maximal effect
Procedure, shortened: as §4

[13] = Quantitative High-Throughput drug screen in 47 multiple myeloma cell lines against the NCATS MIPE library collection: NCIH929_DSMZ cell viability assay (AID 1918978); further: nearly all actives have a fitted effect of over 35% in size; further: potency means the concentration at half of the fitted maximal effect
Procedure, shortened: as §4

[14] = Quantitative High-Throughput drug screen in 47 multiple myeloma cell lines against the NCATS MIPE library collection: OCIMY1_PLB cell viability assay (AID 1918979)
Procedure, shortened: as §4

[15] = Quantitative High-Throughput drug screen in 47 multiple myeloma cell lines against the NCATS MIPE library collection: MM1S_ATCC cell viability assay (AID 1918980); further: nearly all actives have a fitted effect of over 45% in size; further: potency means the concentration at half of the fitted maximal effect
Procedure, shortened: as §4

[16] = Quantitative High-Throughput drug screen in 47 multiple myeloma cell lines against the NCATS MIPE library collection: MM1R_ATCC cell viability assay (AID 1918981); further: nearly all actives have a fitted effect of over 35% in size; further: potency means the concentration at half of the fitted maximal effect
Procedure, shortened: as §4

[17] = Quantitative High-Throughput drug screen in 47 multiple myeloma cell lines against the NCATS MIPE library collection: JIM3_ECACC cell viability assay (AID 1918963; further: nearly all actives have a fitted effect of over 35% in size)
Procedure, shortened: as §2

[18] = Quantitative High-Throughput drug screen in 47 multiple myeloma cell lines against the NCATS MIPE library collection: KMS12PE_JCRB cell viability assay (AID 1918972); further: nearly all actives have a fitted effect of over 30% in size
Procedure, shortened: as §2

[19] = Quantitative High-Throughput drug screen in 47 multiple myeloma cell lines against the NCATS MIPE library collection: LP1_DSMZ cell viability assay (AID 1918982); further: nearly all actives have a fitted effect of over 35% in size
Procedure, shortened: as §4

Measured: Potency

Cc1nc(N)ncc1-c1nc(N2CCOCC2)c2sc(C(C)(C)O)cc2n1
active: [1] 41.8 nM | [2] 3.72 µM | [3] 5.26 µM | [4] 6.62 µM | [5] 418 nM | [6] 235 nM | [7] 8.33 µM | [8] 1.32 µM | [9] 1.05 µM | [10] 526 nM | [11] 148 nM | [12] 118 nM | [13] 52.6 nM | [14] 105 nM | [15] 743 nM | [16] 1.32 µM

O=C(c1cncc(Br)c1)N1CCC(N2CCCC2)CC1
not listed: [1] | [2] | [3] | [5] | [6] | [7] | [9] | [14]
inactive: all other assays above

Source: PubChem BioAssay (NCATS)
